# The supplement of paper PMC6992640
# How the values were obtained:
# Test in all cases: cell viability of combination (% of vehicle); higher = less cytotoxic
# Details in all cases: 1 µM; 72 h; partner dose: 10 nM
# HCI01 [1] = system: HCI01 (cells of a triple-negative basal-like breast cancer xenograft)
# Protocol: (§1)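 PDX cells were treated for 72 h with each drug at 1 µM plus carfilzomib (10 nM; 100 nM for WHIM2). Luciferase viability is expressed as percent of vehicle.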
# UCD52 [2] = system: UCD52 (cells of a triple-negative basal-like breast cancer xenograft)
# Protocol: as §1
# WHIM30 = system: WHIM30 (cells of a triple-negative basal-like breast cancer xenograft)
# Protocol: as §1
# HCI01 [3] = system: HCI01; remark: listed apart in the source
# Protocol: (§2)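 PDX cells were treated for 72 h with each drug at 1 µM plus afatinib (10 nM; 1 µM for WHIM30). Luciferase viability is expressed as percent of vehicle.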
# UCD52 [4] = system: UCD52; remark: listed apart in the source
# Protocol: as §2
# WHIM2 = system: WHIM2 (cells of a triple-negative basal-like breast cancer xenograft)
# Protocol: as §2
compound,measurement,setting,value
CC[C@H](C)[C@H]1O[C@]2(CC[C@@H]1C)C[C@@H]1C[C@@H](C/C=C(\C)[C@@H](O[C@H]3C[C@H](OC)[C@@H](O[C@H]4C[C@H](OC)[C@@H](O)[C@H](C)O4)[C@H](C)O3)[C@@H](C)/C=C/C=C3\CO[C@@H]4[C@H](O)C(C)=C[C@@H](C(=O)O1)[C@]34O)O2 [Ivermectin] + CC(C)C[C@H](NC(=O)[C@H](CCc1ccccc1)NC(=O)CN1CCOCC1)C(=O)N[C@@H](Cc1ccccc1)C(=O)N[C@@H](CC(C)C)C(=O)[C@@]1(C)CO1 [Carfilzomib],cell viability of combination,HCI01 [1],92.6
same,cell viability of combination,UCD52 [2],43
same,cell viability of combination,WHIM30,20.6
CS(=O)(=O)O.Cc1c(O)cccc1C(=O)NC(CSc1ccccc1)C(O)CN1CC2CCCCC2CC1C(=O)NC(C)(C)C (configuration not stated) [Nelfinavir Mesylate] + CC(C)C[C@H](NC(=O)[C@H](CCc1ccccc1)NC(=O)CN1CCOCC1)C(=O)N[C@@H](Cc1ccccc1)C(=O)N[C@@H](CC(C)C)C(=O)[C@@]1(C)CO1 [Carfilzomib],cell viability of combination,HCI01 [1],80.3
same,cell viability of combination,UCD52 [2],57.2
same,cell viability of combination,WHIM30,26.7
COCCOC(=O)C1=C(C)NC(C)=C(C(=O)OCC=Cc2ccccc2)C1c1cccc([N+](=O)[O-])c1 (configuration not stated) [Cilnidipine] + CN(C)C/C=C/C(=O)Nc1cc2c(Nc3ccc(F)c(Cl)c3)ncnc2cc1O[C@H]1CCOC1 [Afatinib],cell viability of combination,HCI01 [3],48.9
same,cell viability of combination,UCD52 [4],70.6
same,cell viability of combination,WHIM2,40.4
[O-]n1ccccc1=S.[O-]n1ccccc1=S.[Zn+2] [Zinc Pyrithione] + CC(C)C[C@H](NC(=O)[C@H](CCc1ccccc1)NC(=O)CN1CCOCC1)C(=O)N[C@@H](Cc1ccccc1)C(=O)N[C@@H](CC(C)C)C(=O)[C@@]1(C)CO1 [Carfilzomib],cell viability of combination,HCI01 [1],68.3
same,cell viability of combination,UCD52 [2],42.8
same,cell viability of combination,WHIM30,13.4
COC(=O)C12CCC(C)(C)CC1C1C(=O)C=C3C4(C)C=C(C#N)C(=O)C(C)(C)C4CCC3(C)C1(C)CC2 (configuration not stated) [Bardoxolone methyl] + CC(C)C[C@H](NC(=O)[C@H](CCc1ccccc1)NC(=O)CN1CCOCC1)C(=O)N[C@@H](Cc1ccccc1)C(=O)N[C@@H](CC(C)C)C(=O)[C@@]1(C)CO1 [Carfilzomib],cell viability of combination,HCI01 [1],158
same,cell viability of combination,UCD52 [2],28.1
same,cell viability of combination,WHIM30,14.3
CC(NCCCc1cccc(C(F)(F)F)c1)c1cccc2ccccc12 (configuration not stated) [Cinacalcet] + CC(C)C[C@H](NC(=O)[C@H](CCc1ccccc1)NC(=O)CN1CCOCC1)C(=O)N[C@@H](Cc1ccccc1)C(=O)N[C@@H](CC(C)C)C(=O)[C@@]1(C)CO1 [Carfilzomib],cell viability of combination,HCI01 [1],82.4
same,cell viability of combination,UCD52 [2],56.1
same,cell viability of combination,WHIM30,19.5
Cl.Clc1ccccc1CN1CCc2sccc2C1 [Ticlopidine HCl] + CN(C)C/C=C/C(=O)Nc1cc2c(Nc3ccc(F)c(Cl)c3)ncnc2cc1O[C@H]1CCOC1 [Afatinib],cell viability of combination,HCI01 [3],57.8
same,cell viability of combination,UCD52 [4],75.9
same,cell viability of combination,WHIM2,47.9
CC1=CC(=O)c2ccccc2C1=O [Menadione] + CN(C)C/C=C/C(=O)Nc1cc2c(Nc3ccc(F)c(Cl)c3)ncnc2cc1O[C@H]1CCOC1 [Afatinib],cell viability of combination,HCI01 [3],55.8
same,cell viability of combination,UCD52 [4],74.6
same,cell viability of combination,WHIM2,50.2
Cc1cc(Nc2ncc(Cl)c(Nc3ccccc3S(=O)(=O)C(C)C)n2)c(OC(C)C)cc1C1CCNCC1 + CC(C)C[C@H](NC(=O)[C@H](CCc1ccccc1)NC(=O)CN1CCOCC1)C(=O)N[C@@H](Cc1ccccc1)C(=O)N[C@@H](CC(C)C)C(=O)[C@@]1(C)CO1 [Carfilzomib],cell viability of combination,HCI01 [1],81.5
same,cell viability of combination,UCD52 [2],31.4
same,cell viability of combination,WHIM30,7.66
Cc1cc(Nc2ncc(Cl)c(Nc3ccccc3S(=O)(=O)C(C)C)n2)c(OC(C)C)cc1C1CCNCC1 + CN(C)C/C=C/C(=O)Nc1cc2c(Nc3ccc(F)c(Cl)c3)ncnc2cc1O[C@H]1CCOC1 [Afatinib],cell viability of combination,HCI01 [3],44.4
same,cell viability of combination,UCD52 [4],28.7
same,cell viability of combination,WHIM2,36.7
COC(=O)c1ccc2c(c1)NC(=O)C2=C(Nc1ccc(N(C)C(=O)CN2CCN(C)CC2)cc1)c1ccccc1 [Nintedanib (BIBF 1120)] + CC(C)C[C@H](NC(=O)[C@H](CCc1ccccc1)NC(=O)CN1CCOCC1)C(=O)N[C@@H](Cc1ccccc1)C(=O)N[C@@H](CC(C)C)C(=O)[C@@]1(C)CO1 [Carfilzomib],cell viability of combination,HCI01 [1],76.4
same,cell viability of combination,UCD52 [2],37.5
same,cell viability of combination,WHIM30,24.9
CC1(COc2ccc3c(c2)ncn3-c2ccc3cccc(N4CCC(N)CC4)c3n2)COC1 + CN(C)C/C=C/C(=O)Nc1cc2c(Nc3ccc(F)c(Cl)c3)ncnc2cc1O[C@H]1CCOC1 [Afatinib],cell viability of combination,HCI01 [3],56.3
Clc1ccc(CSC(Cn2ccnc2)c2ccc(Cl)cc2Cl)cc1.O=[N+]([O-])O (configuration not stated) [Sulconazole Nitrate] + CC(C)C[C@H](NC(=O)[C@H](CCc1ccccc1)NC(=O)CN1CCOCC1)C(=O)N[C@@H](Cc1ccccc1)C(=O)N[C@@H](CC(C)C)C(=O)[C@@]1(C)CO1 [Carfilzomib],cell viability of combination,HCI01 [1],93.5
same,cell viability of combination,UCD52 [2],62.1
same,cell viability of combination,WHIM30,14.2
Cl.Cl.O=C1c2c(O)ccc(O)c2C(=O)c2c(NCCNCCO)ccc(NCCNCCO)c21 [Mitoxantrone HCl] + CC(C)C[C@H](NC(=O)[C@H](CCc1ccccc1)NC(=O)CN1CCOCC1)C(=O)N[C@@H](Cc1ccccc1)C(=O)N[C@@H](CC(C)C)C(=O)[C@@]1(C)CO1 [Carfilzomib],cell viability of combination,HCI01 [1],74.1
same,cell viability of combination,UCD52 [2],30
same,cell viability of combination,WHIM30,5.21
CCCSc1nc(NC2CC2c2ccc(F)c(F)c2)c2nnn(C3CC(OCCO)C(O)C3O)c2n1 (configuration not stated) [Ticagrelor] + CC(C)C[C@H](NC(=O)[C@H](CCc1ccccc1)NC(=O)CN1CCOCC1)C(=O)N[C@@H](Cc1ccccc1)C(=O)N[C@@H](CC(C)C)C(=O)[C@@]1(C)CO1 [Carfilzomib],cell viability of combination,HCI01 [1],95.1
same,cell viability of combination,UCD52 [2],54.3
same,cell viability of combination,WHIM30,14.4
CC1(COc2ccc3c(c2)ncn3-c2ccc3cccc(N4CCC(N)CC4)c3n2)COC1 + CC(C)C[C@H](NC(=O)[C@H](CCc1ccccc1)NC(=O)CN1CCOCC1)C(=O)N[C@@H](Cc1ccccc1)C(=O)N[C@@H](CC(C)C)C(=O)[C@@]1(C)CO1 [Carfilzomib],cell viability of combination,HCI01 [1],102
same,cell viability of combination,UCD52 [2],135
same,cell viability of combination,WHIM30,64.3
CC1(C)CCC(c2ccc(Cl)cc2)=C(CN2CCN(c3ccc(C(=O)NS(=O)(=O)c4ccc(NC(CCN5CCOCC5)CSc5ccccc5)c(S(=O)(=O)C(F)(F)F)c4)cc3)CC2)C1 (configuration not stated) [ABT-263 (Navitoclax)] + CC(C)C[C@H](NC(=O)[C@H](CCc1ccccc1)NC(=O)CN1CCOCC1)C(=O)N[C@@H](Cc1ccccc1)C(=O)N[C@@H](CC(C)C)C(=O)[C@@]1(C)CO1 [Carfilzomib],cell viability of combination,HCI01 [1],47
same,cell viability of combination,UCD52 [2],31.8
same,cell viability of combination,WHIM30,13.3
COc1cc2nccc(Oc3ccc(NC(=O)C4(C(=O)Nc5ccc(F)cc5)CC4)cc3)c2cc1OC.O=C(O)CC(O)C(=O)O [Cabozantinib malate (XL184)] + CC(C)C[C@H](NC(=O)[C@H](CCc1ccccc1)NC(=O)CN1CCOCC1)C(=O)N[C@@H](Cc1ccccc1)C(=O)N[C@@H](CC(C)C)C(=O)[C@@]1(C)CO1 [Carfilzomib],cell viability of combination,HCI01 [1],77
same,cell viability of combination,UCD52 [2],57.2
same,cell viability of combination,WHIM30,16.1
Cc1cccc(CN2CCN(C(c3ccccc3)c3ccc(Cl)cc3)CC2)c1.Cl.Cl (configuration not stated) [Meclizine 2HCl] + CC(C)C[C@H](NC(=O)[C@H](CCc1ccccc1)NC(=O)CN1CCOCC1)C(=O)N[C@@H](Cc1ccccc1)C(=O)N[C@@H](CC(C)C)C(=O)[C@@]1(C)CO1 [Carfilzomib],cell viability of combination,HCI01 [1],105
same,cell viability of combination,UCD52 [2],57.2
same,cell viability of combination,WHIM30,11.7
Cn1cnc2c(F)c(Nc3ccc(Br)cc3F)c(C(=O)NOCCO)cc21 + CN(C)C/C=C/C(=O)Nc1cc2c(Nc3ccc(F)c(Cl)c3)ncnc2cc1O[C@H]1CCOC1 [Afatinib],cell viability of combination,HCI01 [3],40.5
same,cell viability of combination,UCD52 [4],54
same,cell viability of combination,WHIM2,34.8
CCc1c(Cl)c(O)c(Cl)c(O)c1C(=O)OC1C(C)OC(OCC2=CC=CCC(O)C(C)=CC(CC)C(OC3OC(C)(C)C(OC(=O)C(C)C)C(O)C3O)C(C)=CC(C)=CCC(C(C)O)OC2=O)C(OC)C1O (configuration not stated) [Fidaxomicin] + CC(C)C[C@H](NC(=O)[C@H](CCc1ccccc1)NC(=O)CN1CCOCC1)C(=O)N[C@@H](Cc1ccccc1)C(=O)N[C@@H](CC(C)C)C(=O)[C@@]1(C)CO1 [Carfilzomib],cell viability of combination,HCI01 [1],92.5
same,cell viability of combination,UCD52 [2],62.7
same,cell viability of combination,WHIM30,21.2
CNC(=O)c1cc(Oc2ccc(NC(=O)Nc3ccc(Cl)c(C(F)(F)F)c3)c(F)c2)ccn1.Cl [Regorafenib hydrochloride] + CC(C)C[C@H](NC(=O)[C@H](CCc1ccccc1)NC(=O)CN1CCOCC1)C(=O)N[C@@H](Cc1ccccc1)C(=O)N[C@@H](CC(C)C)C(=O)[C@@]1(C)CO1 [Carfilzomib],cell viability of combination,HCI01 [1],77.7
same,cell viability of combination,UCD52 [2],52.7
same,cell viability of combination,WHIM30,32.8
CC(C)C[C@H](NC(=O)[C@H](Cc1ccccc1)NC(=O)c1cnccn1)B(O)O [Bortezomib] + CC(C)C[C@H](NC(=O)[C@H](CCc1ccccc1)NC(=O)CN1CCOCC1)C(=O)N[C@@H](Cc1ccccc1)C(=O)N[C@@H](CC(C)C)C(=O)[C@@]1(C)CO1 [Carfilzomib],cell viability of combination,HCI01 [1],28.8
same,cell viability of combination,UCD52 [2],15.5
same,cell viability of combination,WHIM30,5.02
